# Results: PubChem BioAssay (NCATS)
# “And” between values parts separate entries of the source, which are not always exact repeats. Equal entries are not always repeated. Results filed as inconclusive are left out. The source made the active and inactive calls. Unless noted, calls follow the shape of the dose curve; as a rule, active = well fitted curve in either direction with a large enough effect (not every such curve was filed as active); inconclusive = small, poorly fitted or top-dose-only effect, or another doubt; inactive = flat fitted curve, though single readings scatter.
# What was measured:
# [1] = molecular target: Lysosomal acid glucosylceramidase (Homo sapiens) (UniProt P04062); assay: Glucocerebrosidase-p2 (AID 348; in the data active = potency below about 10 µM; also: potency is read from the fitted curve at half-maximal effect); conditions: purified GBA, blue fluorogenic substrate, 40 min
# Method in brief: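 Compounds titrated from 0.6 nM upwards against 0.2 nM enzyme in pH 5.9 citric acid/KH2PO4, taurocholate, tween-20; blue fluorogenic substrate 80 uM, 40 min room temperature, stopped and read Ex 365/Em 440 for AC50.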
# [2] = AP1 Signaling Pathway (AID 357); conditions: ME-180 AP-1-bla reporter, EGF-induced, beta-lactamase ratio, 5 h; also: % is scaled to controls: 0 for no effect and ±100 for the full control effect
# Method in brief: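 ME-180 cells with beta-lactamase reporter under AP-1 response element, stimulated with EC50 EGF; compounds tested in titration series, 5 h at 37 °C. CCF4 substrate added 2.5 h at room temperature; 460/530 nm emission ratio gave %activity and AC50.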
# [3] = NFAT Signaling Pathway (AID 444); conditions: Jurkat NFAT-bla M1, carbachol, beta-lactamase ratio, 5 h;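 also: carbachol stimulus at about its EC50 of 1 µM final; % is scaled to controls: 0 for no effect and ±100 for the full control effect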
# Method in brief: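 Jurkat cells with NFAT-driven β-lactamase reporter and co-expressed M1 receptor, stimulated with carbachol (final 1 uM, ~EC50), compound titration, 5 h at 37 °C. CCF4 loaded 1 h at RT; 460/530 nm ratio gave %activity and AC50.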
# [4] = Stat Signaling Pathway (AID 446); conditions: ME-180 SIE beta-lactamase reporter, IL-6 stimulated, 5 h;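 also: ME-180 cervical cancer cells given 40 pM IL-6 alongside compound; SIE-controlled beta-lactamase reporter measured as 460/530 nm FRET emission ratio; % is scaled to controls: 0 for no effect and ±100 for the full control effect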
# Method in brief: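 ME-180 SIE-bla cells; overnight plating; cpd + IL-6 40 pM, 5 h, 37 C; LiveBLAzer 2.5 h RT; 460/530 nm emission ratio. Normalized to 300 pM IL-6 and 125 nM JAK inhibitor controls.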
# [5] = molecular target: Glucocorticoid receptor (Homo sapiens) (UniProt P04150); assay: GR-GFP Redistribution (AID 450;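 active = compounds whose dose series gives a full or clear partial fitted curve of increased nuclear translocation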; also: potency is read from the fitted curve at half-maximal effect); conditions: U2OS GR-GFP nuclear translocation, laser cytometry, 2 h
# [6] = molecular target: Glucocorticoid receptor (Homo sapiens) (UniProt P04150); assay: GR-EFC Redistribution (AID 451; calls by dose curve; also: potency is read from the fitted curve at half-maximal effect); conditions: CHO-K1 GR-EFC translocation, beta-gal luminescence, 2 h
# Method in brief: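 CHO-K1 cells expressing nuclear EA and GR-ED fragments of b-gal; compounds titrated up to 46 uM final, 2 h at 37 C. GR nuclear translocation read as complemented b-gal luminescence after 1 h RT detection.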
# [7] = molecular target: Mitogen-activated protein kinase 10 (Mus musculus) (UniProt Q61831); assay: JNK3 AlphaScreen Assay (AID 530);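 also: kinase came from lysate of stimulated human HepG2 cells; signal reports phosphorylation of biotinylated GST-cJun 1-79 at Ser73 with 10 µM ATP; % is scaled to controls: 0 for no effect and ±100 for the full control effect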
# Method in brief: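 Pre-activated (IL-1β/TNFα) JNK3 in HepG2 lysates phosphorylates biotin-GST-cJun(1-79), 10 uM ATP; anti-phospho-cJun(Ser73) AlphaScreen read at room temperature, pH 7.6 Tris buffer. Compounds pre-incubated 15 min as titrations.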
# [8] = molecular target: 3',5'-cyclic-AMP phosphodiesterase 4B (Homo sapiens) (UniProt Q07343); assay: qHTS Assay for Inhibitors of PDE-IV (AID 607; active = well fitted activation curve with a large enough effect in the main read-out, with a control signal flat, not every such curve was filed as active; also: % of control where 0% means no effect)
# Method in brief: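 ACTOne HEK293 cells carry a modified cAMP-gated CNG channel and express endogenous PDE4; plated 1000 cells/well, compounds up to 22.9 uM final. Membrane-potential dye fluorescence (ex 535/em 590) was read; parental cells received 10 uM forskolin + 100 uM RO 20-1724.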
# [9] = molecular target: Guanine nucleotide-binding protein G(i) subunit alpha-1 (Homo sapiens) (UniProt P63096); assay: qHTS Assay for Inhibitors of RGS12 GoLoco Motif Activity (Green Fluorophore) (AID 879; active = well fitted curve in the direction sought with a large enough effect; an effect the other way counts as inactive or inconclusive;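 also: 0% = labeled peptide with Gαi1 and full inhibition = labeled peptide alone without protein; negative values mean loss of peptide binding seen as reduced polarization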)
# Method in brief: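 Fluorescence polarization assay: 50 nM Gαi1 with 10 nM FITC-labeled RGS12 GoLoco peptide in 10 mM Tris pH 7.5, 150 mM NaCl, 0.1 mM GDP, 0.05% NP40, 10 min at room temperature with compound.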
# [10] = molecular target: Pyruvate kinase (Leishmania mexicana) (UniProt Q27686); assay: qHTS Validation Assay for Inhibitors of Leishmania Mexicana Pyruvate Kinase (AID 945; active = well fitted curve in the direction sought with a large enough effect; an effect the other way counts as inactive or inconclusive;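 also: 0% = DMSO only neutral control wells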)
# Method in brief: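 An endpoint luciferase assay: 0.2 nM LmPYK E451W turns over 0.5 mM PEP with 0.1 mM ADP for 1 h at room temperature, pH 7.2, before PKLight addition. Values are normalized to DMSO-only wells.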
# [11] = molecular target: Pyruvate kinase PKM (Homo sapiens) (UniProt P14618); assay: qHTS Assay for Activators of Human Muscle Pyruvate Kinase (AID 954; active = well fitted curve in the direction sought with a large enough effect, not every such curve was filed as active;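 also: 0% = uninhibited enzyme and -100% = no enzyme or full thiadiazolimine inhibition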)
# Method in brief: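 Luminescence from a luciferase ATP-detection/stop reagent reported PKM2 activity. Reactions contained 0.1 nM purified human enzyme, 0.5 mM PEP, 0.1 mM ADP and 7 mM MgCl2 at pH 7.2, run 1 h at RT.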
# [12] = molecular target: Alpha-galactosidase A (Homo sapiens) (UniProt P06280); assay: Counterscreen for Glucocerebrosidase Inhibitors: qHTS Assay for Human alpha-Galactosidase at pH 4.5 (AID 992; active = well fitted curve in the direction sought with a large enough effect; an effect the other way counts as inactive or inconclusive; also: 0% is about no effect)
# Method in brief: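 Enzyme at 2 nM final was combined with compound (0.7 nM to 77 uM) and 80 uM 4-methylumbelliferyl alpha-D-galactopyranoside in 50 mM citric acid, 0.005% Tween-20, pH 4.5. After 20 min at room temperature, fluorescence was read (Ex 365/Em 440 nm); AC50 came from Hill fits.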
# [13] = molecular target: alpha-glucosidase (Oryza sativa, rice) (UniProt Q653V4); assay: Counterscreen for Glucocerebrosidase Inhibitors: qHTS Assay for Rice alpha-Glucosidase at pH 5.0 (AID 997; active = well fitted curve in the direction sought with a large enough effect; an effect the other way counts as inactive or inconclusive;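 also: 0% = full activity with enzyme and -100% = basal without enzyme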)
# Method in brief: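 Rice alpha-glucosidase (4 nM final) with 400 uM 4-methylumbelliferyl-alpha-D-glucopyranoside in citrate buffer pH 5.0, 20 min at room temperature, stopped at pH 10; fluorescence 365/440 nm, compounds 0.7 nM–77 uM, AC50 from Hill fits.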
# [14] = qHTS Assay for Lipid Storage Modulators (AID 1519; calls by dose curve); conditions: Drosophila S3 cells, BODIPY lipid droplet/cell ratio, laser cytometry, cells loaded with oleic acid
# Method in brief: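 Cells seeded at 5,000 per well were treated with compounds over a concentration series and loaded with oleic acid (400 uM, as added). Lipid droplet fluorescence (488 nm excitation, 500-530 nm channel) was read by laser-scanning cytometry and normalized to 20 uM Triacsin C.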
# [15] = molecular target: Ubiquitin carboxyl-terminal hydrolase 1 (Homo sapiens) (UniProt O94782); assay: Inhibitors of USP1/UAF1: Pilot qHTS (AID 504865; active = well fitted curve in the direction sought with a large enough effect; an effect the other way counts as inactive or inconclusive;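 also: rhodamine fluorescence freed from ubiquitin-rhodamine substrate followed over time; top concentration of the series differs between compounds; % is scaled to controls: 0 for no effect and ±100 for the full control effect; nearly all actives have a fitted effect of over 35% in size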)
# Method in brief: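 USP1/UAF1 complex at 1 nM preincubated 15 min at room temperature with compound, then Ub-Rho substrate added at 150 nM final. Fluorescence (480/540 nm) read kinetically in 50 mM HEPES pH 7.8, 0.5 mM EDTA, 1 mM TCEP, 0.1 mg/ml BSA, 0.01% Tween-20.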
# [16] = molecular target: DNA dC->dU-editing enzyme APOBEC-3G (Homo sapiens) (UniProt Q9HC16); assay: qHTS for inhibitors of Vif-A3G interactions: Validation (AID 588379; active = well fitted curve in the direction sought with a large enough effect; an effect the other way counts as inactive or inconclusive; also: 0% is about no effect)
# Method in brief: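 HeLa cells stably expressing Vif and A3G-eYFP, 700 cells/well, incubated overnight at 37 deg C, then exposed to compound overnight at 37 deg C. Inhibition of Vif-mediated degradation read as increased yellow fluorescence (Ex 488/Em 500-530) by laser-scanning cytometry.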
# [17] = test system: Zika virus NS2B-NS3 protease; assay: Primary screen GU AMC qHTS for Zika virus inhibitors (AID 1347154; active = well fitted curve in the direction sought with a large enough effect; an effect the other way counts as inactive or inconclusive;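 also: 0% = no-inhibitor control and -100% = no-enzyme control; nearly all actives have a fitted effect of over 70% in size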)
# Method in brief: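 Unlinked Zika NS2B hydrophilic domain–NS3 protease complex at 25 nM in 10 mM Tris-HCl pH 8.0, 0.01% Tween 20, with an AMC peptide substrate. Fluorescence change (340/450 nm) over 15 min at room temperature, normalized to controls, fitted to 4-parameter Hill.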
# [18] = Confirmatory qHTS for small molecule stabilizers of the endoplasmic reticulum resident proteome: Secreted ER Calcium Modulated Protein (SERCaMP) assay (AID 1508628; active = well fitted curve in the direction sought with a large enough effect; an effect the other way counts as inactive or inconclusive; also: nearly all actives have a fitted effect of over 40% in size; also: potency is read from the fitted curve at half-maximal effect)
# Method in brief: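 SH-SY5Y cells stably expressing GLuc-SERCaMP, treated 16 h with compound (primary 1.53, 7.67, 38.3 uM; confirmation 11 concentrations, up to 76.6 uM), then 100 nM thapsigargin for 4 h. Secreted Gaussia luciferase in medium read by coelenterazine luminescence.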
# Sequence of 3',5'-cyclic-AMP phosphodiesterase 4B (Homo sapiens) (Q07343 whole entry, looked up): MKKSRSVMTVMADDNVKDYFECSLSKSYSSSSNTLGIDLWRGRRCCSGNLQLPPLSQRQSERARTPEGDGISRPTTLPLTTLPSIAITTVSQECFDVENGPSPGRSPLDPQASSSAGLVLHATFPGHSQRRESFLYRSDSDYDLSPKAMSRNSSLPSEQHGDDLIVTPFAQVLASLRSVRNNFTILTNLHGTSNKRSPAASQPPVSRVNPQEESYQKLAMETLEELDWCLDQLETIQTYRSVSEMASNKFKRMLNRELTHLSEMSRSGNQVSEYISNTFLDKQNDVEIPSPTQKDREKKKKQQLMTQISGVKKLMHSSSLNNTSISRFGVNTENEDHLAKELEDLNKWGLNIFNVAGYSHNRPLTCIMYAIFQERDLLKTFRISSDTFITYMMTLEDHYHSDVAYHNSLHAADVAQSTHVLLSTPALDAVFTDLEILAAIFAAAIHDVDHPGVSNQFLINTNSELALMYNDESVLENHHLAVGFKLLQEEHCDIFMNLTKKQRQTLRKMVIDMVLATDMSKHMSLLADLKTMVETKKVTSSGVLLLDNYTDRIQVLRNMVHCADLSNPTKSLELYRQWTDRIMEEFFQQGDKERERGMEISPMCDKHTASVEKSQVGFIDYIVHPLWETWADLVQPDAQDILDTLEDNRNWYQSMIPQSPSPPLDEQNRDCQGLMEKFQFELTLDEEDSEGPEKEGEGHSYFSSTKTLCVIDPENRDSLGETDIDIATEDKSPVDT
# Sequence of Glucocorticoid receptor (Homo sapiens) (P04150 whole entry, looked up, the tested form may be a part): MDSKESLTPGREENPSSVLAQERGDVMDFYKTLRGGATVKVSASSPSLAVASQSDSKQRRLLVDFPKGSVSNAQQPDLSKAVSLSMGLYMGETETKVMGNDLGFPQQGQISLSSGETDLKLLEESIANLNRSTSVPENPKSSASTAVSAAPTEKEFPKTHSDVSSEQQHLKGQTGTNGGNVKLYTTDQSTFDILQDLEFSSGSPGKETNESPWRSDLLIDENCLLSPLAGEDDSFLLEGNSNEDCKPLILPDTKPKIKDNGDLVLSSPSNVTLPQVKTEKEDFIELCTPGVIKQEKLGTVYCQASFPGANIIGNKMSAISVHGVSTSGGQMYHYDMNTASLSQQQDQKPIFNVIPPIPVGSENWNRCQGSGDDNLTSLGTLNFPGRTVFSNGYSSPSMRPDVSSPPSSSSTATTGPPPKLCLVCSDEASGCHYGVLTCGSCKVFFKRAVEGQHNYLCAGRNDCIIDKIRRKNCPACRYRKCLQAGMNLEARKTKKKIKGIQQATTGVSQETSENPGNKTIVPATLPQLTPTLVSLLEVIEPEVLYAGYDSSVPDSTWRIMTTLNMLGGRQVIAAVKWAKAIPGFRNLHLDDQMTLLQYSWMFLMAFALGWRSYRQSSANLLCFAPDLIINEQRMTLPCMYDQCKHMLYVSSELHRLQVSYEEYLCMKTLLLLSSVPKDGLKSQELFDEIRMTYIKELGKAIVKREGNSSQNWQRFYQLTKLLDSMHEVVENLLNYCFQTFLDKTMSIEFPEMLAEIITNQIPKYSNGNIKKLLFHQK
# Sequence of Ubiquitin carboxyl-terminal hydrolase 1 (Homo sapiens) (O94782 whole entry, looked up): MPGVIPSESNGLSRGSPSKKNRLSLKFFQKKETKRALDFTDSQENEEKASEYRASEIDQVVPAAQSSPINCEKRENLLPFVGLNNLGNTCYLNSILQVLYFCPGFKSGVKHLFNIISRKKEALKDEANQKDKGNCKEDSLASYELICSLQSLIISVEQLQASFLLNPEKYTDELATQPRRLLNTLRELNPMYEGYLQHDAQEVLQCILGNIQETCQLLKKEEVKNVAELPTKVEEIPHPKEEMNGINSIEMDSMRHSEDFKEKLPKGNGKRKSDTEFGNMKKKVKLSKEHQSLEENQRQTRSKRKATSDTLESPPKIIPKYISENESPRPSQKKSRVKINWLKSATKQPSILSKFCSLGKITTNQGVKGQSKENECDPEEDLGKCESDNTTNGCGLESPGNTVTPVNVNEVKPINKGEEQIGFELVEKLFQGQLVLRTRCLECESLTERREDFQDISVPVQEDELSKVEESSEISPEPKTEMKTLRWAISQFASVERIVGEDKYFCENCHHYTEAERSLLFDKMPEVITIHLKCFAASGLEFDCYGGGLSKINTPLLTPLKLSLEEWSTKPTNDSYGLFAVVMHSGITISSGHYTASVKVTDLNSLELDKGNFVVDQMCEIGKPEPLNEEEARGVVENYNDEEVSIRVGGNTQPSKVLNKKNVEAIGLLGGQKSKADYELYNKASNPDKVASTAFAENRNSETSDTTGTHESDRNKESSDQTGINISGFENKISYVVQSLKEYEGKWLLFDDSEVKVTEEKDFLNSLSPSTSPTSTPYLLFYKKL
# Sequence of Pyruvate kinase PKM (Homo sapiens) (P14618 whole entry, looked up): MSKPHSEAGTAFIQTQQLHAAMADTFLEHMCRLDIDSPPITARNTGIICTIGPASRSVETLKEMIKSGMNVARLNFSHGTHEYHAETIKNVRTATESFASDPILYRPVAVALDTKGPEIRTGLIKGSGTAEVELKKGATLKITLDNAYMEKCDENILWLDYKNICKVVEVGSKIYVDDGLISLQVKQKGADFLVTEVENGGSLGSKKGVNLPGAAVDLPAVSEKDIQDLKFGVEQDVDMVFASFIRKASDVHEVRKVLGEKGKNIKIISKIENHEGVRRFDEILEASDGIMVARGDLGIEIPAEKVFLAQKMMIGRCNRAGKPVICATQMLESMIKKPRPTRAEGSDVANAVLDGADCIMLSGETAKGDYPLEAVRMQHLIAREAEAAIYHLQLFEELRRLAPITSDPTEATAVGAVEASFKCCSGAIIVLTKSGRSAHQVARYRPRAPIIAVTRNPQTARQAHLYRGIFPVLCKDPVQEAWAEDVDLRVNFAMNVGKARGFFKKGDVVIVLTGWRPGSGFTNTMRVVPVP
# Sequence of Guanine nucleotide-binding protein G(i) subunit alpha-1 (Homo sapiens) (P63096 whole entry, looked up): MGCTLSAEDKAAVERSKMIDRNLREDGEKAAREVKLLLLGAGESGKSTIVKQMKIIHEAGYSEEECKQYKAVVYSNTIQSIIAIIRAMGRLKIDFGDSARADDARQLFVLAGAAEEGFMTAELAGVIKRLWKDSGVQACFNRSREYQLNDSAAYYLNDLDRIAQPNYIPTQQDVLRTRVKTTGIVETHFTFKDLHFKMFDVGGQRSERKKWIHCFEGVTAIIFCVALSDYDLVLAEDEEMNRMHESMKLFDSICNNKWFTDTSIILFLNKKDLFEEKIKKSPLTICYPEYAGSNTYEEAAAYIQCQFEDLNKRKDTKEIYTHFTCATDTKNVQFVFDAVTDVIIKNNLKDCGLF
# Sequence of DNA dC->dU-editing enzyme APOBEC-3G (Homo sapiens) (Q9HC16 whole entry, looked up): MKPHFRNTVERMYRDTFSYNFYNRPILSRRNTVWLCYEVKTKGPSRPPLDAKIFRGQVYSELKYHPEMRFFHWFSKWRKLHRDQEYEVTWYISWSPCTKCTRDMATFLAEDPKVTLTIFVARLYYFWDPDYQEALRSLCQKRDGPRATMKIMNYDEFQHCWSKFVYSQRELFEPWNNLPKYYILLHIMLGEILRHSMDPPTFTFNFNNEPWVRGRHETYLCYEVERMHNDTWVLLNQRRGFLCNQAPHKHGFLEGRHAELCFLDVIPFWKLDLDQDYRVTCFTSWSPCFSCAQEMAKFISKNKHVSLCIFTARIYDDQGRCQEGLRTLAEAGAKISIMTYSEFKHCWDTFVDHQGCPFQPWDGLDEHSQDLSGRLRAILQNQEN
# Sequence of Alpha-galactosidase A (Homo sapiens) (P06280 whole entry, looked up): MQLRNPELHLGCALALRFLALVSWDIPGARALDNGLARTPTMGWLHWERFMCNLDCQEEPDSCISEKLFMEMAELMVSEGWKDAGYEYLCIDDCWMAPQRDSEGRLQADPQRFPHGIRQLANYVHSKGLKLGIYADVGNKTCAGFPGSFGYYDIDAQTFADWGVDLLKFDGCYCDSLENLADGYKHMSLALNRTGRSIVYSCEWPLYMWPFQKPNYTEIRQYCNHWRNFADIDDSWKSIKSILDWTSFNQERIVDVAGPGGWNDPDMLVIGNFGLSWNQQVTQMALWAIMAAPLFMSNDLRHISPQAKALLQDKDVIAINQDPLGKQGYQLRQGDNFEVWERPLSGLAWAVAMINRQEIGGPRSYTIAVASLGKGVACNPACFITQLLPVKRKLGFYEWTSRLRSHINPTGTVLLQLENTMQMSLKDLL
# Sequence of Lysosomal acid glucosylceramidase (Homo sapiens) (P04062 whole entry, looked up): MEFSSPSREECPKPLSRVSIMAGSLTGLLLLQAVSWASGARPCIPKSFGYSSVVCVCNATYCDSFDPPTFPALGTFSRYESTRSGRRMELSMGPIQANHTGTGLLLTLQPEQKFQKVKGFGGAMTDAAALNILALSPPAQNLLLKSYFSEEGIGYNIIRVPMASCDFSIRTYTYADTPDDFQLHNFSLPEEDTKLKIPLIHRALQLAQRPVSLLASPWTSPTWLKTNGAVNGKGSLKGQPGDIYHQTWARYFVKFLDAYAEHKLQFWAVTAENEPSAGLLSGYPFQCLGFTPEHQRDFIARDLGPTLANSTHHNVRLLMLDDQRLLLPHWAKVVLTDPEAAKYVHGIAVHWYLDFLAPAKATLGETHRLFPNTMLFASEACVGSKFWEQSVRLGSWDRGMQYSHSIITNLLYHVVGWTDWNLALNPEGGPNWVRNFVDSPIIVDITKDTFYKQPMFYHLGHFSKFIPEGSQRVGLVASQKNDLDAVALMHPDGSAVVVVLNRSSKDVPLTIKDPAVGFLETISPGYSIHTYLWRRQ
structure (smiles),measurement,setting,value
CN(C)C/C=C(\c1ccc(Br)cc1)c1cccnc1,Potency,[1],> 11.4 µM (inactive)
same,"activity change, negative = inhibition",[2]; at 7.69 µM (top of the series),5.82% (inactive)
same,"activity change, negative = inhibition",[2]; at 17.2 µM (top of the series),4.78% (inactive)
same,"activity change, negative = inhibition",[2]; at 38 µM (top of the series),14.9% (inactive)
same,"activity change, negative = inhibition",[3]; at 7.69 µM (top of the series),-7.27% (inactive)
same,"activity change, negative = inhibition",[3]; at 17.2 µM (top of the series),-12.7% (inactive)
same,"activity, negative = inhibition",[4]; at 7.69 µM (top of the series),3.29% (inactive)
same,"activity, negative = inhibition",[4]; at 17.2 µM (top of the series),7.82% (inactive)
same,"activity, negative = inhibition",[4]; at 38 µM (top of the series),-15.8% (inactive)
same,Potency,[5],> 46 µM (inactive) and > 20.6 µM (inactive)
same,Potency,[6],> 46 µM (inactive) and > 20.6 µM (inactive) and > 9.22 µM (inactive)
same,Potency,[7],inactive
same,Potency,[8],inactive
same,outcome,[9],inactive
same,Potency,[10],inactive
same,outcome,[11],inactive
same,outcome,[12],inactive
same,outcome,[13],inactive
same,"activity change, negative = inhibition",[14]; at 25.7 µM (top of the series),-2.94% (inactive)
same,max response,[14]; measured here: cell count channel max response,-7.55%
same,max response,[14]; measured here: lipid channel max response,-11.6%
same,Potency,[15],inactive
same,Potency,[16],inactive
same,Potency,[17],inactive
same,Potency,[18],44.7 µM (active)
CCN(CC)CCCCN1c2ccccc2Oc2ccc(Cl)cc21,Potency,[17],inactive
same,Potency,[18],inactive
